Beta apoptosis: blocks beta cell apoptosis; actives 0.8% (n = 300,000); INS-1E cytokine-induced death, ATP luminescence, 48 h; percent of positive-control rescue, neutral wells zero; protection from apoptosis, % (test concentration not listed);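 active = Every replicate reaches about 75%, or at least half do and their mean reaches it too, limit read from the data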;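 note: 0% = cytokine-treated negative control wells and 100% = positive control rescue; higher means more ATP so stronger rescue from cytokine killing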
Gli-Sufu block: blocks Gli-Sufu signaling in a luciferase reporter. Sufu-KO-LIGHT fibroblasts, Gli luciferase reporter luminescence. inhibition, % at 5 µM. actives 0.74% (n = 340,000). AID 588413;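 active = inhibition above about 55%, limit read from the data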;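 note: 0% = DMSO-treated cells and 100% = wells with medium but no cells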
PAX8 reporter: lowers PAX8-driven luciferase in RMG-I cells; actives 1.2% (n = 360,000); RMG-I TPO-luciferase reporter, SteadyGlo, 24 h; inhibition, % at 12.6 µM;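 active = mean replicate inhibition at least 60% with every replicate also reaching 60%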;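 note: luciferase light reporting Pax8 driven TPO promoter activity; plate controls were median of neutral control wells for no effect and mitoxantrone controls for full effect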
Mdm2-MdmX inh: inhibitors of human Mdm2/MdmX interaction | O15151+Q00987 | SaOS-2 split-luciferase Mdm2/MdmX complementation, luminescence | inhibition, % at 8 µM | actives 3% (n = 330,000) | AID 485346;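 active = inhibition of at least 50% at 8 µM in the primary screen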
Target sequence (O15151 whole entry, looked up): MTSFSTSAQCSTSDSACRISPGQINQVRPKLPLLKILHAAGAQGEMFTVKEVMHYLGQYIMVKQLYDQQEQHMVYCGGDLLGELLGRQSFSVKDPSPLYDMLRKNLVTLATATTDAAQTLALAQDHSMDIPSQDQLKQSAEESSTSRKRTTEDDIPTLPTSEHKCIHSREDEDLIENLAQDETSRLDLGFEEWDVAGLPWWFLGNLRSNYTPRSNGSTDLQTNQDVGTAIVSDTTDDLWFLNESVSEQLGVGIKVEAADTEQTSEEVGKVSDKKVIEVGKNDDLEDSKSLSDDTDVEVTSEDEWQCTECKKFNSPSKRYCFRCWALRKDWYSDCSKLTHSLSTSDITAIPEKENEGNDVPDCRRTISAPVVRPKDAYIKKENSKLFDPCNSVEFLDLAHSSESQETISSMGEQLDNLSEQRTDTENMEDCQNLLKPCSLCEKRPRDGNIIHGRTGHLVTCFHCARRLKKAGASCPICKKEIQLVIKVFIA
Target sequence (Q00987 whole entry, looked up): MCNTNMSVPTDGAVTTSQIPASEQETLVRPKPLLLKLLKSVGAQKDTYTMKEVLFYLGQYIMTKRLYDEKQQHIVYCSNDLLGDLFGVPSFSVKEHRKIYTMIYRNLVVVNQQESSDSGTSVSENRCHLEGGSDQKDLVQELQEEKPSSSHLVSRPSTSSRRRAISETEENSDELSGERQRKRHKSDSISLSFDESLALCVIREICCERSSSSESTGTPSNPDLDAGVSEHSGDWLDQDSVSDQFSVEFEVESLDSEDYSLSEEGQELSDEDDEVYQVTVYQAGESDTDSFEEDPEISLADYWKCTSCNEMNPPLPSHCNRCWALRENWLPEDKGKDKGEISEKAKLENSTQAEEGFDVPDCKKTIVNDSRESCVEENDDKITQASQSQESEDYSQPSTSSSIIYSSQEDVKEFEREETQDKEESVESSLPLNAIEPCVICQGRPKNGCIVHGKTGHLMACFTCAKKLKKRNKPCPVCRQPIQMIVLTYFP
Shn3 inh set2: reduces Shn3 3'UTR luciferase signal in osteoblasts; Clone20 osteoblast Shn3 3'UTR firefly luciferase, 24 h; AID 588674; inhibition, % at 12.5 µM; actives 0.52% (n = 360,000);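 active = mean inhibition of at least 75% with every replicate also reaching 75%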;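 note: 0% = median of neutral control wells and 100% = pilot-screen positive control compound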
CSC inhib: cancer stem cell inhibition. cancer stem cell-like cells viability, luminescence. inhibition, % at 7.5 µM. actives 1.1% (n = 300,000); in the data active = inhibition above about 75%; tested in HMLE shEcad cells
* = called active by the depositor; / = not tested or not shown. Shown are actives, neighbours in structure and some others; about 4% of the full set was active somewhere.

SMILES | Beta apoptosis | Gli-Sufu block | PAX8 reporter | Mdm2-MdmX inh | Shn3 inh set2 | CSC inhib
COc1ccc(S(=O)(=O)N(C)C[C@H]2Oc3ccc(NC(=O)Nc4ccc(C(F)(F)F)cc4)cc3CC(=O)N([C@H](C)CO)C[C@@H]2C)cc1 | / | / | 79.1* | / | / | /
O=C(NC1CCCC(C(F)(F)F)C1)c1ccc([N+](=O)[O-])o1 (stereo not drawn) | -49.4 | -32.8 | 75.6* | 41.0 | 46.3 | 69.3
CN(C)c1cccc2c(S(=O)(=O)NCC3CCN(C(=O)C(=O)c4cc5ccccc5o4)CC3)cccc12 | / | / | 62.0* | / | / | /
CCCCCC(=O)N1C[C@H](n2cc(-c3ccc(F)cc3)nn2)[C@@H](O)C[C@@H]1c1ccc(Cl)cc1 | / | / | 81.8* | / | 16.8 | /
C[C@H]1CN([C@@H](C)CO)C(=O)c2cc(NC(=O)CCC(F)(F)F)ccc2O[C@@H]1CN(C)Cc1ccc(Cl)c(Cl)c1 | / | / | 16.1 | / | / | /
Cn1cnc(S(=O)(=O)N2CC[C@@H]3[C@H]2c2cc(C#Cc4ccccc4)ccc2N[C@@H]3CO)c1 | / | / | -11.5 | / | / | /
COC(=O)C[C@H]1CC[C@@H]2[C@@H](COc3ccc(NC(=O)c4cnccn4)cc3C(=O)N2C)O1 | / | / | 5.1 | / | / | /
C[C@@H]1CCCCO[C@@H](CN(C)S(=O)(=O)c2cccs2)[C@H](C)CN([C@@H](C)CO)C(=O)c2cc(NS(=O)(=O)c3ccc(Cl)cc3)ccc2O1 | / | / | 70.5* | / | / | /
C[C@@H]1CN([C@@H](C)CO)C(=O)Cc2cc(NC(=O)CCC(F)(F)F)ccc2O[C@H]1CN(C)C(=O)Nc1cccc2ccccc12 | / | / | -5.2 | / | / | /
C[C@@H](NC(=O)C[C@H]1CC[C@H](NC(=O)Cc2ccccn2)[C@H](CO)O1)c1ccccc1 | / | / | 20.5 | / | / | /
O=C1/C(=C/c2ccncc2)CCC/C1=C\c1ccncc1 | / | 1.1 | 71.5* | / | 71.6 | /
Oc1cccc(/C=N/NC(=S)Nc2cccnc2)c1O | 87.3* | 21.9 | -13.1 | / | 80.4 | 73.8
CCOc1ccccc1N=C1SC(CC(=O)Nc2ccc(OC)cc2OC)C(=O)N1CCC1=CCCCC1 (stereo not drawn) | 76.3* | -3.0 | 13.3 | 43.1 | 31.4 | 14.4
CO[C@@H]1CN(C)C(=O)c2ccc(NC(=O)Nc3ccccc3F)cc2OC[C@@H](C)N(Cc2ccccc2F)C[C@H]1C | / | / | 70.7* | / | / | /
CC(C)NC(=O)N(C)C[C@@H]1OCCCC[C@@H](C)Oc2ccc(NC(=O)Nc3ccc4c(c3)OCO4)cc2C(=O)N([C@@H](C)CO)C[C@H]1C | / | / | -27.4 | / | / | /
CCC/C(=C1/c2ccccc2C(=O)N1c1ccccc1)c1ccc2c(c1)OCCO2 | -10.9 | 18.9 | 36.1 | 29.2 | -20.2 | 88.8*
C[C@@]12CCC=C[C@H]1[C@H](c1ccc(F)c(/C=C/c3ccccc3)c1)N(Cc1ccccc1)C2=O | 5.5 | 1.8 | 21.4 | 25.5 | 6.8 | 94.4*
CN(C)CC(=O)N[C@@H]1CC[C@@H](CCn2cc(C3CC3)nn2)O[C@@H]1CO | / | / | -6.4 | / | / | /
O=C1/C(=C\c2ccc(O)cc2)SC(=S)N1Cc1ccccc1 | 8.8 | -11.2 | -15.5 | 35.7 | 5.0 | -12.7
C[C@@H]1CN([C@H](C)CO)C(=O)Cc2cc(NS(=O)(=O)c3ccc(Cl)cc3)ccc2O[C@H]1CN(C)C(=O)Nc1ccccc1 | / | / | -2.6 | / | / | /
CCCn1c(NC(=O)c2ccccc2)nc2ccccc21 | 19.1 | -10.3 | / | -14.1 | -7.4 | 4.3
CC(C)(C)[C@@H]1CCC(=O)N(CC[C@H](Sc2ccc(Br)cc2)c2ccccc2)CC1 | 8.3 | 6.5 | 23.5 | 2.8 | 23.0 | 107.6*
CN(C)CCCN(C(=O)COc1ccc(Cl)cc1)c1nc2cc3c(cc2s1)OCO3 | 113.6* | 15.0 | 6.6 | 29.2 | 11.4 | -3.8
CC(=O)Nc1ccc(SC[C@H](C)CN2CC[C@H](C(C)(C)C)CCC2=O)cc1 | 5.6 | 0.4 | 4.3 | 5.3 | 1.1 | 101.9*
O=C(C[C@@H]1CC[C@@H]2[C@H](COC[C@@H](O)CN2CCC(F)(F)F)O1)NCC1CCCCC1 | / | / | 4.5 | / | / | /
SMILES | Beta apoptosis | Gli-Sufu block | PAX8 reporter | Mdm2-MdmX inh | Shn3 inh set2 | CSC inhib
CC(C)(C)NC(=O)NC(=O)CN1CCN(c2ccc(O)cc2)CC1 | 12.5 | 29.2 | 9.7 | -13.8 | 86.7* | 35.8
NCC[C@@H]1CC[C@@H](NC(=O)NC2CCCCC2)[C@@H](CO)O1 | / | / | -5.0 | / | / | /
O=C(NC(=S)Nc1ccc(CN2CCOCC2)cc1)c1ccc(-c2ccc(Br)cc2)o1 | -6.3 | 7.2 | / | 39.1 | / | -4.6
C[C@H]1CN([C@@H](C)CO)C(=O)c2cccc(NC(=O)CCCCCC(=O)Nc3ccccc3N)c2O[C@H]1CN(C)CC1CCCCC1 | / | / | -15.2 | / | / | /
CNC[C@@H]1OCCCC[C@@H](C)Oc2ccc(NS(C)(=O)=O)cc2C(=O)N([C@@H](C)CO)C[C@@H]1C | / | / | -18.1 | / | / | /
COc1ccc(-c2cc(CNc3nc(NC(C)C)nc4cc(-c5ccccc5)sc34)on2)cc1 | / | / | 103.7* | / | 70.9 | /
COC(=O)c1cc(-c2cccc([N+](=O)[O-])c2)c2c(=O)n(C)c(=O)n(C)c2n1 | 0.5 | 8.6 | -9.8 | 48.5 | -10.9 | -17.4
CCCNC(=O)N1CC2(CCN(C(=O)C3CCC3)CC2)c2c([nH]c3cc(OC)ccc23)[C@@H]1CO | / | / | 21.2 | / | / | /
N#Cc1cccc(-c2ccc([C@H]3[C@H]4CN(C(=O)Nc5cccc(F)c5)CCCCN4[C@H]3CO)cc2)c1 | / | / | 27.3 | / | / | /
Cc1ccc(S(=O)(=O)N(C)C)cc1NC(=S)N1CCN(Cc2ccc3c(c2)OCO3)CC1 | / | 55.1* | -46.4 | 17.9 | 73.2 | 15.4
NC(=S)N/N=C/c1c(O)c(Br)cc2oc3c(c12)CCCC3 | 82.4* | -11.6 | 17.2 | 47.3 | 2.8 | 38.7
O=C(C1CCOCC1)N1C[C@@H]2[C@H](c3ccccc31)[C@@H](CO)N2C(=O)Nc1ccccc1F | / | / | 5.5 | / | / | /
Nc1c(Br)cc2c(c1Br)C(O)c1ccccc1-2 (stereo not drawn) | / | 20.5 | 4.4 | / | 93.8* | /
O=Cc1ccc(Oc2cc(-c3ccccc3)nc(-c3ccccc3)n2)cc1 | 9.0 | -7.3 | 6.8 | 18.7 | -5.7 | 99.6*
Cc1cccc(C2(c3cccc(C)c3)OC(=O)c3ccccc32)c1 | 124.4* | 4.5 | 11.9 | 44.3 | -11.7 | 25.2
O=C(C[C@H]1C[C@@H]2c3cc(NS(=O)(=O)c4ccc(F)cc4)ccc3O[C@@H]2[C@H](CO)O1)NCCc1ccccc1 | / | / | -4.7 | / | / | /
COc1ccc(-c2cn(CC[C@@H]3CC[C@@H](NC(=O)Nc4ccc(F)cc4)[C@@H](CO)O3)nn2)cc1 | / | / | -13.5 | / | / | /
Cc1cc(C)cc(NC(=O)c2ccc([N+](=O)[O-])o2)c1 | / | 22.9 | 74.6* | 32.0 | 35.3 | /
CCCN1C[C@H](C)[C@H](OC)CN(C)C(=O)c2cc(NC(=O)C3CC3)ccc2OC[C@H]1C | / | / | 5.8 | / | / | /
O=C(C[C@@H]1CC[C@H]2[C@@H](COC[C@@H](O)CN2Cc2nccs2)O1)NCc1ccc(F)cc1 | / | / | 15.2 | / | / | /
CCN1CCN(CCC(=O)Nc2ccc(Br)cc2)CC1 | -3.0 | 5.9 | 6.2 | -7.5 | -3.8 | -6.7
COC(=O)C[C@@H]1CC[C@H]2[C@H](COc3ccc(NS(=O)(=O)c4ccc(C)cc4)cc3C(=O)N2C)O1 | / | / | 0.9 | / | / | /
COc1ccccc1C(=O)NNC(=S)NC(=O)c1ccco1 | 84.1* | 13.4 | 58.4 | 33.5 | 82.2 | /
COc1ccc(C)cc1N1C(=N)/C(=C2/Nc3ccccc3S2)C(c2ccccc2)C1=O (stereo not drawn) | -3.0 | -8.2 | 13.3 | / | 52.7 | 111.9*

Compound activity deposited in PubChem BioAssay by several laboratories.
